The record followed here is PubChem BioAssay AID1021 (Emory University Molecular Libraries Screening Center, 2008).

The structures appear in SMILES notation. Screen size: about 220,000 compounds; about 2,100 (0.95%) were called active. This excerpt belongs to a sample that is enriched for actives. A number with no mark means an inactive call.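 Rule for the calls: active = compounds that cut the binding signal by more than half at the single screening dose; inactive = the rest.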

The target of the experiment is Induced myeloid leukemia cell differentiation protein Mcl-1 (Homo sapiens) (UniProt Q07820). Kind of experiment: Mcl-1/Bid binding inhibitors, primary screen, biochemical, TR-FRET, 1536-well (AID 1021).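 Note: His-tagged Mcl-1 with europium anti-His antibody binding Bid BH3 peptide; 0% = Mcl-1 plus peptide wells and 100% = peptide-only wells.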 The note with it: TR-FRET Mcl-1/Bid-Dy647 peptide binding, at 21.7 µM, stronger effect = higher value.
Chain of Induced myeloid leukemia cell differentiation protein Mcl-1 (Homo sapiens) (Q07820 whole entry, looked up): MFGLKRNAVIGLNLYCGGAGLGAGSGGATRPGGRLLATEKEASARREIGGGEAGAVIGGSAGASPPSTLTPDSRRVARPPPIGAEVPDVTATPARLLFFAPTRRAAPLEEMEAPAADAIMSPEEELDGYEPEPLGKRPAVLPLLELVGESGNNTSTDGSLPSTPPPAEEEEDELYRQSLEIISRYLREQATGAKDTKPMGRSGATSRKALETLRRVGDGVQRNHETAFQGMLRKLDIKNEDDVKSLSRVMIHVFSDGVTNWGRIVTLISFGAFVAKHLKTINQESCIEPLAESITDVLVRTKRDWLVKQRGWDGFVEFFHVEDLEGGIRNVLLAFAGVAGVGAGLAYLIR
The inhibition is the relative decrease from the control value, in per cent. Turning to `CN=c1scc(-c2cc(OC)ccc2OC)n1/N=C/c1c(C)[nH]c2ccccc12`, the inhibition is 39.1%. In the case of `Cc1ccc(S(=O)(=O)/N=C(/Nc2ccccn2)c2ccc(Cl)cc2)cc1` it was 1%. Turning to `O=S(=O)(c1ccccc1)N(CC(O)CN1CCCCC1)c1ccccc1` (configuration not stated), the inhibition was -28.8%. Regarding `Cc1cccc(NC(=O)c2cc(N3C(=O)CCC3=O)ccc2Cl)n1`, the inhibition is 69.1% (active).

Consider `COc1ccccc1Cn1c(CO)nc2ccccc21`, for which the inhibition is -24.8%. In the case of `O=C(NNc1ccccc1Cl)C(O)(c1cccc(C(F)(F)F)c1)c1cccc(C(F)(F)F)c1` it was 3.27%; in that of `CCN(CC)c1ccc(NC(=O)C2CCC(CNc3c(N4CCCC4)c(=O)c3=O)CC2)c(C)c1` (configuration not stated), -70.9%. With `O=C(Cn1nnc(-c2ccccc2)n1)NCc1ccccc1` the figure was -1.82%; with `N#CCCCn1c(O)c(N=NC(=O)C(O)c2ccccc2)c2ccccc21` (configuration not stated), -13.3%; with `O=S(=O)(/N=C(/Nc1ccccn1)c1ccccc1)c1ccc(Cl)cc1`, -22.6%. With `COc1ccc(Nc2ncnc3sc(-c4ccccc4)cc23)c(OC)c1`, the inhibition was -15%.

In the case of `O=C(CN1CCN(c2ccc(O)cc2)CC1)Nc1cc(S(=O)(=O)N2CCOCC2)ccc1Cl`, the inhibition is -49.6%.

Take `Cc1ccc(S(=O)(=O)/N=S(\C)C(C)C)cc1` (configuration not stated): the inhibition was 89.4% (active). In the case of `COC(=O)c1c(NC(=O)c2c(Cl)cnn2C)sc(C)c1C` it was -24%; in that of `Cn1nc(C(F)(F)F)c(-c2ccc(F)cc2)c1NC(=O)CSCC(=O)O`, -12.6%. With `CCOC(=O)Nc1ccc2c(c1)N(C(=O)CCN1CCN(CCO)CC1)c1ccccc1CC2` the figure was 51.3% (active). With `COC(=O)[C@H](CC(C)C)NC(=O)N1CCCCC1C` (some centres not stated), the inhibition is -3.65%. With `C=CCOc1ccc(/C=N/NC(=O)C(C)Sc2ccccn2)cc1OCC` (configuration not stated) the figure was -8.6%. For `Clc1ccc(C[n+]2cc(-c3ccc(Cl)cc3)n3c2CCC3)cc1`, the inhibition was -1.66%. Regarding `O=C(CS(=O)(=O)c1ccc(C(F)(F)F)cn1)NNC(=O)c1ccccc1`, the inhibition was -2.12%.

With `CCC(CC)C(=O)N1CC(=O)Nc2ccc(Br)cc2C1c1ccccc1` (configuration not stated), the inhibition is -3.97%.

`CCCCN1Cc2c(nc3cc(-c4ccccc4)[nH]n3c2=O)C1=O`: the inhibition is -37.8%. With `CC1=CC=CN2C1=NC(=O)CC2(C)C(=O)N(CC(=O)NC1CCCC1)c1ccccc1C` (configuration not stated) the figure was 50.7% (active); with `Cc1cc(=O)oc2c(C(=O)c3ccccc3)c(OCC(N)=O)ccc12`, -15.3%; with `c1ccc2sc(NN=C3CCCC3)nc2c1`, -7.33%. As for `Cc1ccc(NC(=S)N2CCN(c3ncccn3)CC2)cc1C`, the inhibition is 92.2% (active). In the case of `O=C(O)CCc1cccnc1` it was -29.9%.
